aSyn UTR act = Activators via SNCA 5'UTR binding, MLPCN. actives 7.1% (n = 300,000). alpha-synuclein 5'UTR reporter, activators screen. activity score, % (tested at 7.5 µM), hits read low. AID 1814, 2009; in the data active = activity score below about -60%
The depositor's hits bear a star. These entries were drawn from the full list.

SMILES	aSyn UTR act
COc1cc(C2=NOC(C(=O)Nc3ccc(C(C)=O)cc3)C2)cc(OC)c1OC (stereo unspecified)	-80*
NC(=O)CC1C(=O)N(c2ccccc2)C(=S)N1NC(=O)c1ccccc1 (stereo unspecified)	-73*
O=C(NCCO)c1ccc2c3n(nc2c1)-c1ccc(Cl)cc1CO3	-158*
Cc1ccc(NC(=O)c2cncc(Br)c2)nc1	-89*
COc1ccccc1C(=O)Nc1nnc(-c2ccccc2)s1	-153*
CN(C)CCCN(C(=O)c1cc(-c2cccs2)nc2ccccc12)c1nc2ccc(F)cc2s1	99
O=C(NC1CCN(Cc2ccccc2)CC1)c1ccc(Cn2c(=S)[nH]c3ccc(N4CCOCC4)cc3c2=O)cc1	-92*
CCn1ccc(C(=O)Nc2cccc(Cl)c2)n1	-159*
COc1ccc(C2=Nn3c(nnc3-c3ccc(OC)cc3)SC2)cc1	100
Cc1ccc(NC(=O)CSc2nnc(-c3ccccc3C)o2)cc1C	-89*
Cn1c(NC(=O)CCC2CCCCC2)cc(=O)n(C)c1=O	-63*
CN(C)c1cccc(C(=O)Nc2cccc(F)c2)c1	-175*
O=C(O)c1ccc(Cl)c(S(=O)(=O)Nc2ccc(OCc3ccccc3)cc2)c1	-69*
Cn1cnnc1SCC(=O)Nc1ccc2nc(SCc3ccccc3Cl)sc2c1	-101*
CC1CCN(C(C(=O)NC2CCCCC2)c2cc3c(cc2[N+](=O)[O-])OCO3)CC1 (stereo unspecified)	-102*
O=C(Cc1ccccc1)c1ccc(Cl)cc1	-73*
CCSc1nnc(NC(=O)c2ccc(C)o2)s1	-72*
Cc1nn(C(C)(C)C)c(C)c1/C=N/OC(=O)Nc1ccc(Cl)cc1	94
CC(C)[C@H](NC(=O)c1cccc(S(=O)(=O)N2CCOCC2)c1)C(=O)Nc1nc2ccccc2s1	-72*
COC(=O)c1ccc(/C=N\N2CCN(c3ccccc3)CC2)cc1	-127*
CC1(C)CC(=O)c2c(O)cc(OCc3ccc(Br)cc3)cc2O1	-165*
O=C(N/N=C/c1cn(-c2ccccc2)nc1-c1cc2ccccc2o1)c1ccccc1Br	-115*
Cc1cc2nc(C3CCN(Cc4nnnn4Cc4ccccc4)CC3)[nH]c2cc1C	74
COc1ccc(O)c(/C=N/NC(=O)c2c(C)nnn2-c2nonc2N)c1	64
COc1cc(/C=C/C(=O)NC(=O)c2ccccc2O)ccc1O	-161*
SMILES	aSyn UTR act
c1ccc(OCCOc2ncnc3sccc23)cc1	-126*
CCNC(=S)Nc1ccc(N2CCCCC2)cc1	-159*
Cc1cccc(N(O)C(=O)Nc2cccc(Cl)c2)c1	-109*
CCOC(=O)C1CCCN(C(=O)c2ccc3oc(Cc4ccccc4)nc3c2)C1 (stereo unspecified)	-207*
CC(C)(C)CC(=O)Nc1nnc(-c2cccs2)s1	-213*
CN(C)S(=O)(=O)c1ccc(C(=O)Nc2ccc3ncccc3c2)cc1	-86*
Cc1ccc(C)n1-n1c(C)nc2sc(-c3ccccc3)cc2c1=O	-105*
O=C(Nc1ccccc1)Nc1cc(OCC(F)(F)F)cc(OCC(F)(F)F)c1	74
CCc1sc(C(=O)Nc2cccc(C(C)=O)c2)cc1C	-77*
CC1=NN(c2ccc(C)c(C)c2)C(=O)/C1=C\C=C\c1ccc([N+](=O)[O-])o1	78
O=[N+]([O-])c1cc(-c2nc(-c3ccncc3)no2)cc([N+](=O)[O-])c1	-118*
CCCc1nc2ccc(NC(C)=O)cc2c(=O)n1Cc1ccc(Cl)cc1	-137*
COCC1CCCN(C(=O)c2ccc3nc(Cc4cccc(Cl)c4)oc3c2)C1 (stereo unspecified)	-77*
Nc1nc2ccccc2cc1-c1cccs1	-121*
C=CCn1c(C)cc(C(=O)COC(=O)[C@@H](NC(=O)c2ccccc2Cl)C(C)C)c1C	-70*
COC(=O)c1ccc(CC(=O)c2nc3ccccc3s2)cc1	-63*
O=C(OCc1ccc(C(=O)c2ccccc2)cc1)c1cccc(-c2nnc(-c3ccccc3)o2)c1	-80*
O=C(Nc1cccnc1)c1ccc(CSc2ccccc2)cc1	-115*
CC(C)CN1CCN(Cc2cnc(-c3ccc(Cl)cc3)nc2)CC1CCO (stereo unspecified)	-78*
c1ccc2c(c1)CCN(c1ncnc3c1[nH]c1ccccc13)C2	-102*
COc1ccc(-c2cn(-c3ccccc3)c(=S)[nH]2)cc1OC	-100*
O=c1cc(-c2ccc(O)cc2)oc2cc(O)cc(O)c12	-269*
Cc1ccc(C(=O)N2C(=O)C(c3ccccc3)Oc3ccccc32)cc1 (stereo unspecified)	93
CCN(CC)CCCNC(=O)CCC(=O)Nc1ccc2nc(N3CCC(C)CC3)cc(C)c2c1	-62*
COc1cc2c(cc1NC(=S)Nc1cccc(C)c1)oc1ccccc12	-124*
SMILES	aSyn UTR act
O=C(/C=C/c1ccccc1)NC(=S)Nc1ccc(N2CCOCC2)cc1	-79*
COc1cccc(/C=N/n2cnc3ccccc32)c1OC	-191*
C=CCc1ccc(OCc2ccc(C(=O)OC)o2)c(OC)c1	-121*
O=C(COc1ccccc1)Nc1nc2c(s1)CCCC2	-88*
COc1ccc(-c2nc(SCc3ccccc3)n(C(=O)c3ccco3)n2)cc1	-81*
O=C(COc1ccccc1[N+](=O)[O-])Nc1cccnc1	-72*
c1c2c(cc3sc(N4CCOCC4)nc13)OCO2	-64*
